Shown are actives, neighbours in structure and some others; about 8.7% of the full set was active somewhere.
JMJD2A Tudor = qHTS Assay for Inhibitors of JMJD2A-Tudor Domain; Lysine-specific demethylase 4A (Homo sapiens), O75164; AlphaScreen JMJD2A-Tudor / H3K4me3 peptide binding; Potency, µM (titrated, usually from 114 µM), inactives show top-dose activity change, negative = inhibition, hits mostly inhibitors; actives 4.4% (n = 390,000); also: % is scaled to controls: 0 for no effect and ±100 for the full control effect; nearly all actives have a fitted effect of over 50% in size
BAZ2B inh = qHTS Assay for Inhibitors of BAZ2B; AlphaScreen BAZ2B-H3K14Ac peptide displacement; Potency, µM (doses to about 114 µM), for the others: at the highest dose activity change, negative = inhibition, actives largely listed as inhibitors; actives 4.4% (n = 360,000); also: % is scaled to controls: 0 for no effect and ±100 for the full control effect; nearly all actives have a fitted effect of over 60% in size
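Compounds, titrated to a top concentration of 110 uM, were incubated 30 min at room temperature with preformed BAZ2B/acetyl-K14 H3 peptide complex (50 nM each). Proximity signal was measured by AlphaScreen after 20 min with beads.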
Sfp PPTase inh = qHTS Assay for Inhibitors of Bacillus subtilis Sfp phosphopantetheinyl transferase (PPTase). actives 3.5% (n = 310,000). Potency, µM, without a hit: largest response in the series, negative = inhibition, usual class: inhibitors. 4'-phosphopantetheinyl transferase ffp (Bacillus subtilis), Q9F4F7. Biochemical Sfp PPTase activity, qHTS;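 also: the enzyme is Sfp with the accession as filed and its product quenches rhodamine fluorescence; 0% = enzyme reaction without inhibitor and -100% = no enzyme wells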
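Compounds were incubated with enzyme (final 15 nM) for 15 min at room temperature before substrate addition started the reaction. Fluorescence at 525 nm excitation, 598 nm emission was recorded immediately and after 30 minutes.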
ALOX12 inh = Primary qHTS assay for inhibitors of human arachidonate 12S-lipoxygenase (ALOX12): Round 2 | Potency, µM (top dose mostly 108 µM), inactives show at the top dose activity change, negative = inhibition, actives largely listed as inhibitors | actives 1.1% (n = 580,000) | purified 12hLO, xylenol orange hydroperoxide absorbance; also: % is scaled to controls: 0 for no effect and ±100 for the full control effect
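Hydroperoxide product was detected by ferrous iron/xylenol orange as the 573 to 405 nm absorbance ratio. Arachidonic acid at 40 uM (final) was turned over for 30 min at room temperature by 150 nM human 12hLO, pH 7.0 Hepes buffer, after 15 min compound preincubation.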
HP1b chromo inh = HTS for Inhibitors of HP1-beta Chromodomain Interactions with Methylated Histone Tails; Chromobox protein homolog 1 (Homo sapiens), P83916; AlphaScreen HP1-beta / biotin-H3K9me3 peptide binding; Potency, µM (titrated, usually from 114 µM), for inactives: top-dose activity change, negative = inhibition, hits mostly inhibitors; actives 0.56% (n = 390,000); AID 540317, 2011; also: nearly all actives have a fitted effect of over 70% in size
Target sequence (P83916 whole entry, looked up): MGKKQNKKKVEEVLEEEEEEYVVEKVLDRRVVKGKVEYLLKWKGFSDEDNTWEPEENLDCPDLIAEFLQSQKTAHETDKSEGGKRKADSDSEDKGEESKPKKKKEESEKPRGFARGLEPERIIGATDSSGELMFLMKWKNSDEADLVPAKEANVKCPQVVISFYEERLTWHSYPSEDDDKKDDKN
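Compound inhibition of the preformed complex between 50 nM HP1-beta and 50 nM biotinylated H3K9me3 peptide was read by AlphaScreen. Buffer was PBS pH 7.4 with 0.01% Tween-20. Incubations ran 30 min at room temperature, with 10 ug/mL donor/acceptor beads.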
G9a inh = qHTS Assay for Inhibitors of Histone Lysine Methyltransferase G9a | Histone-lysine N-methyltransferase EHMT2 (Homo sapiens), Q96KQ7 | G9a H3K9 monomethylation, AlphaScreen, 2 h | Potency, µM (titrated, usually from 102 µM), for inactives: at the highest dose activity, negative = inhibition, hits mostly inhibitors | actives 8.8% (n = 350,000); also: % is scaled to controls: 0 for no effect and ±100 for the full control effect; nearly all actives have a fitted effect of over 75% in size
Target sequence (Q96KQ7 913-1193 limits assumed): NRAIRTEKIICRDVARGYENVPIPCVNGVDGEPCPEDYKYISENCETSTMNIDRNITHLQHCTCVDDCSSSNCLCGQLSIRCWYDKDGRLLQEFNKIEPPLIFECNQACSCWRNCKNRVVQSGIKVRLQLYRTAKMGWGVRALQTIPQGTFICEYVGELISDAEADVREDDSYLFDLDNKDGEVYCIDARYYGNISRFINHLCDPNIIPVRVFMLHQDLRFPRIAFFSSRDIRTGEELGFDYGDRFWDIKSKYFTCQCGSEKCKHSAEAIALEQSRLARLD
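G9a (20 nM) preincubated 15 min RT with compounds, then 500 nM biotinylated H3K9 peptide and 20 uM SAM added; 2 h RT reaction. Monomethyl-H3K9 product detected by AlphaScreen with anti-H3K9me1 antibody, streptavidin donor and anti-rabbit IgG acceptor beads.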
Active calls of the source: *; [ ] = another dose, or the depositor's remark. Calls follow the shape of the dose curve; as a rule, active = well fitted curve in the direction sought with a large enough effect; inconclusive = small, poorly fitted or top-dose-only effect, or another doubt; inactive = no such curve, though single readings can be large; an effect the other way counts as inactive or inconclusive. Potency is read from the fitted curve at half-maximal effect.

What do the screens show for `CCOC(=O)C1CCCCN1Cc1cc(Cl)ccc1O` (configuration not stated)?
JMJD2A Tudor: 16%; BAZ2B inh: 17%; Sfp PPTase inh: 3%; ALOX12 inh: inconclusive; HP1b chromo inh: 85%; G9a inh: -11%[59 µM]

What do the screens show for `COc1ccc(C(=O)N2CCOCC3(C2)CN(c2nccs2)C3)cc1OC`?
ALOX12 inh: 15%[176 µM]

What do the screens show for `COCCCN1C(=O)C(=O)/C(=C(/O)c2ccc(S(=O)(=O)N3CCCCC3)cc2)C1c1ccc(O)c(OC)c1` (configuration not stated)?
JMJD2A Tudor: -23%; BAZ2B inh: inconclusive; Sfp PPTase inh: -2%; ALOX12 inh: inconclusive; HP1b chromo inh: 18%; G9a inh: inconclusive

Results for CCOc1ccccc1NC(=O)CCS(=O)(=O)c1ccc(Br)cc1 ?
JMJD2A Tudor: 16µM*; BAZ2B inh: 13µM*; Sfp PPTase inh: 8%; ALOX12 inh: 0%; HP1b chromo inh: 35µM*; G9a inh: 13µM*

Results for O=C(NCC1CCCO1)c1cc(-c2ccncc2)nc2ccccc12 (configuration not stated) ?
JMJD2A Tudor: -1%; BAZ2B inh: 11%; ALOX12 inh: -4%; HP1b chromo inh: 23%; G9a inh: -17%

What do the screens show for `COc1cc(CNn2c(C)n[nH]c2=S)cc(Br)c1OCc1ccc(F)cc1`?
JMJD2A Tudor: -31%; BAZ2B inh: inconclusive; Sfp PPTase inh: -10%; ALOX12 inh: inconclusive; HP1b chromo inh: 3%; G9a inh: 22µM*

What do the screens show for `Cc1ccc(C2Cn3nnc(C(=O)N4CCC(C(=O)Nc5ccccc5)CC4)c3CO2)cc1` (configuration not stated)?
ALOX12 inh: -11%

What do the screens show for `COC(=O)c1cc2n(n1)CCN(C(=O)CCc1cccc(OC)c1)C2`?
ALOX12 inh: 26%

What do the screens show for `COc1cc(/C=C2/C(=N)N3C(=NC2=O)SN=C3S(=O)(=O)C(C)C)ccc1OS(=O)(=O)c1ccccc1`?
BAZ2B inh: inconclusive; Sfp PPTase inh: 56µM*; G9a inh: 1%[59 µM]

What do the screens show for `COc1ccc2c(c1)C1=NN(/C(C)=C/C(C)=O)C(c3ccc(F)cc3)C1CC2` (configuration not stated)?
JMJD2A Tudor: inconclusive; BAZ2B inh: 1%; Sfp PPTase inh: -8%; ALOX12 inh: inconclusive; HP1b chromo inh: -14%; G9a inh: -14%[59 µM]

What do the screens show for `Clc1cccc(CN2CCSCC2)c1Cl`?
JMJD2A Tudor: 3.5µM*; BAZ2B inh: inconclusive; Sfp PPTase inh: -32%; ALOX12 inh: inconclusive; HP1b chromo inh: inconclusive; G9a inh: 3.5µM*

How did CC(C)CCNc1nc(-c2ccc(O)c(C(N)=O)c2)cs1 do in these assays?
ALOX12 inh: 7.9µM*

Results for N#Cc1ccc2c(C=O)c[nH]c2c1 ?
ALOX12 inh: -3%

How did O=C(NCc1ccco1)c1ccccc1-c1nc(-c2ccccc2)no1 do in these assays?
JMJD2A Tudor: -21%; BAZ2B inh: 56µM*; Sfp PPTase inh: 4%; ALOX12 inh: -6%; HP1b chromo inh: -5%; G9a inh: -6%

Results for CCCn1c(N/N=C(C)\C=C\c2ccccc2)nc2c1c(=O)[nH]c(=O)n2C ?
BAZ2B inh: -21%; Sfp PPTase inh: 40µM*; G9a inh: inconclusive

Results for COc1cc(/C=C2/SC(=O)NC2=O)ccc1OC(=O)c1ccco1 ?
JMJD2A Tudor: -9%; BAZ2B inh: -3%; Sfp PPTase inh: 6%; ALOX12 inh: 22%; HP1b chromo inh: 32%; G9a inh: 18%

Results for CC(C)NC(=O)CCC[C@@H]1[C@H]2CCCN3CCC[C@@H](CN1C(=O)c1cccnc1)[C@@H]23 ?
ALOX12 inh: 7%

How did O=C(O)Cc1ccc2[nH]c3ccc(CC(=O)O)cc3c2c1 do in these assays?
JMJD2A Tudor: -30%; BAZ2B inh: -31%; Sfp PPTase inh: -4%; ALOX12 inh: 19%; HP1b chromo inh: 30%; G9a inh: inconclusive

What do the screens show for `C#CCOCCOCCOCCNc1nc(N2CCN(C(=O)C([C@@H](C)CC)n3cc(C(N)Cc4ccc(O)cc4)nn3)CC2)nc(N2CCN(C(=O)[C@H](CCC(=O)O)n3cc(C(N)CO)nn3)CC2)n1` (some centres not stated)?
JMJD2A Tudor: 56µM*; BAZ2B inh: 50µM*; Sfp PPTase inh: 6%; HP1b chromo inh: 22%; G9a inh: inconclusive

Bioassay records as filed in PubChem BioAssay.
